Drawing on PubChem BioAssay (Tox21), this text covers outcome and cytotoxicity for 40 compounds.

Inconclusive results are not listed. Activity calls are given as the source filed them. Calls come from the whole dose curve; as a rule, active = well fitted activation curve with a large enough effect in the repeat runs; inconclusive = weak or mixed curves; inactive = flat fitted curve, though single readings scatter.
% is set by controls: 0 for no effect and ±100 for the full control effect.

The experiment is described as follows: A CellTox Green Cytotoxicity Assay to monitor cytotoxicity in HepG2 cells - 24 hour (AID 1224878). Note: nearly all actives have a fitted effect of over 45% in size. The note with it: CellTox Green fluorescence; series mostly up to 76.8 µM. An excerpt: National Center for Advancing Translational Sciences [NCATS]
NIH Chemical Genomics Center [NCGC]
U.S. Environmental Protection Agency [EPA]
National Institutes of Environmental Health Sciences [NIEHS]
National Toxicology Program [NTP]
Cell-based models are critical for drug discovery. Determining the natural cytotoxic effects resulting from test compounds is an essential research activity. A CellTox Green Cytotoxicity Assay to monitor cytotoxicity in real time of continues cell culture during 40 hours of the compound treatment was used to screen Tox21 10K library compounds in HepG2 cells. CellTox Green Cytotoxicity Assay is a nonlytic, homogeneous, biofluorescent method to measure cytotoxicity in cell culture after experimental manipulation. The assay system uses a proprietary asymmetric cyanine dye that is excluded from viable cells but preferentially stains the dead cell's DNA. […] Viable cells produce no appreciable increases in fluorescence. Therefore, the fluorescence signal produced by the binding interaction with dead cell DNA is proportional to cytotoxicity.
The mixture of HepG2 cell suspension and reagents were dispensed at 600cells/6 ul/well in 1536-well tissue culture treated black solid bottom plates using a Multidrop dispenser. After the assay plates were incubated at a 37 C/5% CO2 incubator for 5 hours, 23 nL of compounds dissolved in DMSO, positive and negative controls was transferred to the assay plate by a pintool work station. The plates were incubated at 37 C for 40 hours. The fluorescence intensity were measured at 0h, 8h, 16h, 24h, 32h and 40h time points using ViewLux plate reader during compound treatment.
`CC(=O)Nc1ccc(S(=O)(=O)Nc2ccc([N+](=O)[O-])cc2)cc1`: the result was inactive.

Take `C=Cc1ccccn1`: the call was inactive.

Regarding `CC1=C(C(=O)O)N2C(=O)[C@@H](NC(=O)[C@H](N)c3ccc(O)cc3)[C@H]2SC1`, the compound was classed as inactive.

With `CCN(C)C(=O)Oc1cccc([C@H](C)N(C)C)c1`, the outcome was inactive.

As to `O=C1c2ccccc2C(=O)C1c1ccccc1`, the compound was called inactive.

In the case of `CCn1ccc(NS(=O)(=O)c2ccc(N)cc2)nc1=O`, the compound was called inactive.

As for `COc1ccc(OC)c(Cl)c1`, the outcome was inactive.

Consider `CCCCCCN`, for which the result was inactive.

As for `Cc1ccccc1N=O`, the compound was classed as inactive.

Turning to `O=C1c2cccc3c2[C@H](CCC3)CN1[C@@H]1CN2CCC1CC2`, the compound was classed as inactive.

Consider `CC(=O)/C=C/C1C(C)=CCC(C)C1(C)C` (stereo not given), for which the result was inactive.

On to `CCCCCCOc1ccccc1C(N)=O`, for which the compound was classed as inactive.

On to `FC(F)(F)c1ccccc1-n1ccnc1`, for which the outcome was inactive.

In the case of `CN=C(NC#N)Nc1ccc(C2=NNC(=O)CC2C)cc1` (stereo not given), the outcome was inactive.

Consider `COc1ccc(C2CNC(=O)C2)cc1OC1CCCC1` (stereo not given), for which the call was inactive.

As to `N[C@@H](CCC(=O)N[C@@H](CS)C(=O)NCC(=O)O)C(=O)O`, the cytotoxicity is -12.9% [at 15.8 µM] (inactive).

For `COC(=O)C1CC(=O)C(C(=O)OC)CC1=O` (stereo not given), the cytotoxicity was -7.82% [at 6.97 µM] (inactive).

For `Cc1cccc(C)c1OCC(C)N` (stereo not given), the outcome was inactive.

For the compound `O=C1c2ccccc2C(=O)c2cc(S(=O)(=O)O)ccc21`, the compound was called inactive.

On to `CC(C)(C)NC(N)=O`, for which the result was inactive.

With `COc1ccc(S(=O)(=O)N2c3ccc(Cl)cc3[C@@](O)(c3ccccc3Cl)[C@H]2C(=O)N2CCC[C@@H]2C(N)=O)cc1OC`, the result was inactive.

In the case of `OCCN(CCO)c1cccc(Cl)c1`, the compound was classed as inactive.

Turning to `BrCCCCCBr`, the outcome was inactive.

Consider `CCCCOCCOC(=O)COc1nc(Cl)c(Cl)cc1Cl`, for which the compound was classed as inactive.

For the compound `COc1cc(NS(=O)(=O)c2ccc(N)cc2)nc(OC)n1`, the call was inactive.

Take `CC(C)CCCCOC(=O)c1ccccc1C(=O)OCCCCC(C)C`: the result was inactive.

`CCOCCOCCOCC`: the call was inactive.

In the case of `COCCOCCOCCOCCO`, the outcome was inactive.

Turning to `OCCCCC(O)CO` (stereo not given), the result was inactive.

`COc1ccc(Br)c(C)c1`: the result was inactive.

As for `COc1ccc2nc(SCc3ncc(C)c(OC)c3C)[nH]c2c1`, the outcome was inactive.

Take `CCCN1C[C@H](CSC)C[C@@H]2c3cccc4[nH]cc(c34)C[C@H]21`: the result was inactive.

In the case of `O=C1c2ccccc2C(=O)N1CCl`, the result was inactive.

As to `CCCCCCCCC(=O)Cl`, the compound was called inactive.

For the compound `C[C@H](N)[C@H](O)c1cccc(O)c1`, the outcome was inactive.

As for `CCCCCCCCCC(C)=O`, the compound was classed as inactive.

With `CC[C@H](C)C(=O)O[C@H]1C[C@H](O)C=C2C=C[C@H](C)[C@H](CC[C@@H](O)C[C@@H](O)CC(=O)O)[C@H]21`, the outcome was inactive.

As to `CC(=O)OC(C)OC(=O)C(C)c1ccc(-c2ccccc2)c(F)c1` (stereo not given), the outcome was inactive.

Regarding `CCCOC(=O)C(C)O` (stereo not given), the result was inactive.

Consider `CC(=O)N[C@@H](CCC(=O)O)C(=O)O`, for which the compound was classed as inactive.
